The values that follow come from PubChem BioAssay.

The nature of assay [1]: rapamycin-like changes in RPL19A-GFP expression – cell-based, S. cerevisiae, multiplex flow cytometry, primary screen (AID 1862; in the data active = percent of DMSO control GFP below about 86%;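 note: lower values mimic rapamycin by blocking the RPL19A rise seen in DMSO cells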). To be noted: S. cerevisiae RPL19A-GFP strain, flow cytometry fluorescence, 3 h; at 10 µM; stronger effect = lower value.
A short description of assay [2]: TOR pathway GLN3 branch reporter MEP2-GFP changes – S. cerevisiae, multiplex flow cytometry, primary screen (AID 1867;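 active = GFP response, as percent of the DMSO control, above the screen-wide mean plus 3 SD, about 139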;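 note: median GFP channel fluorescence of barcode-gated MEP2-GFP cells measured by flow cytometry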). To be noted: S. cerevisiae MEP2-GFP strain, 3 h, at 10 µM, stronger effect = higher value. Background: A flow cytometer gives signals particle by particle.
Assay [3] in a line: TOR pathway RTG branch CIT2 reporter changes – S. cerevisiae, GFP fusion, multiplex flow cytometry, primary screen (AID 1870;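 active = percent response above a set limit, the screen-wide mean plus 3 SD, cut at about 130% in these data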;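 note: barcoded CIT2-GFP strain pooled with four other GFP strains with rapamycin as positive control; median GFP fluorescence per well over plate mean of DMSO wells so 100% = DMSO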). The following applies: S. cerevisiae CIT2-GFP expression, 3 h, at 10 µM, stronger effect = higher value.
Assay [4] is described as follows: TOR pathway LAP4-GFP level changes – S. cerevisiae, multiplex flow cytometry, primary screen (AID 1873;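 active = GFP signal, as percent of the solvent control, above the screen mean plus 3 SD, about 149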). The following applies: S. cerevisiae LAP4-GFP expression, 3 h, at 10 µM, stronger effect = higher value.
Assay [5] in a line: yeast AGP1-GFP level changes, GLN3 branch – cell-based, multiplex flow cytometry, S. cerevisiae, primary screen (AID 1887;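 active = GFP signal above the screen-wide mean plus 3 SD, that is over about 124.5% of the solvent control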;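 note: AGP1-GFP fusion strain of S. cerevisiae within a five-strain barcoded multiplex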). To be noted: 3 h, at 10 µM, stronger effect = higher value.
Assay [6] is described as follows: reduced mouse 2C T cell binding to pMHC/ICAM-1 vesicles – MLPCN validation set, flow cytometry, LFA-1/ICAM-1 modulator project, pilot screen (AID 2523;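 active = response below a set limit, under 55% cells CD8-positive and vesicle-bound, and CD8 cells' 90th-percentile brightness under 279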;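 for vesicle binding response: mean PE anti-B7-1 fluorescence of CD8+ cells relative to row control; 100% = QL9-loaded vesicles with DMSO vehicle in the same plate row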). The following applies: 2C mouse CD8+ T cells, at 7 µM, stronger effect = lower value; double positive events: measured here: CD8+/vesicle+ event percentage.
Assay [7] concerns the target Integrin beta-1 (Homo sapiens) + Integrin alpha-4 (Homo sapiens) (UniProt P13612+P05556). In words: alpha4beta1 integrin LIBS antibody binding reduction – U937 cells, HUTS-21 mAb, flow cytometry, validation set, VLA-4 allosteric modulator project, pilot screen (AID 2674;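 active = inhibition above 50%, about 3 SD of the validation set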;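 note: antibody binding induced by the VLA-4 ligand LDV present at three times its Kd; 0% = LDV ligand with antibody and no compound and 100% = antibody without LDV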). The following applies: HUTS-21 LIBS mAb binding, at 6.7 µM, stronger effect = higher value.
Assay [8] in a line: calorie-restriction mimetic ROS inhibitors, yeast – validation compound set, pilot screen (AID 2706;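 active = superoxide response below 65% of plate, a cut near 3 SD across the whole screen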;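 note: yeast exposed to compound for one week at 30 degrees C before staining; 100% = mean of all compound wells on the same plate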). The following applies: S. cerevisiae aging, superoxide DHE fluorescence; at 10 µM; stronger effect = lower value.
In assay [9] the target is Beta-adrenergic receptor kinase 1 (Homo sapiens) (UniProt P25098). In words: GRK2 binders displacing RNA aptamer, biochemical, validation, human GRK2, bead flow cytometry (AID 488806;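 active = aptamer binding inhibition above 30%, about 3 SD of noise from non-fluorescent compounds; inactive = inhibition at or below 30%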). To be noted: bead-bound GRK2, FAM-aptamer displacement, at 10 µM, stronger effect = higher value.
Sequence of Beta-adrenergic receptor kinase 1 (Homo sapiens) (P25098 whole entry, looked up): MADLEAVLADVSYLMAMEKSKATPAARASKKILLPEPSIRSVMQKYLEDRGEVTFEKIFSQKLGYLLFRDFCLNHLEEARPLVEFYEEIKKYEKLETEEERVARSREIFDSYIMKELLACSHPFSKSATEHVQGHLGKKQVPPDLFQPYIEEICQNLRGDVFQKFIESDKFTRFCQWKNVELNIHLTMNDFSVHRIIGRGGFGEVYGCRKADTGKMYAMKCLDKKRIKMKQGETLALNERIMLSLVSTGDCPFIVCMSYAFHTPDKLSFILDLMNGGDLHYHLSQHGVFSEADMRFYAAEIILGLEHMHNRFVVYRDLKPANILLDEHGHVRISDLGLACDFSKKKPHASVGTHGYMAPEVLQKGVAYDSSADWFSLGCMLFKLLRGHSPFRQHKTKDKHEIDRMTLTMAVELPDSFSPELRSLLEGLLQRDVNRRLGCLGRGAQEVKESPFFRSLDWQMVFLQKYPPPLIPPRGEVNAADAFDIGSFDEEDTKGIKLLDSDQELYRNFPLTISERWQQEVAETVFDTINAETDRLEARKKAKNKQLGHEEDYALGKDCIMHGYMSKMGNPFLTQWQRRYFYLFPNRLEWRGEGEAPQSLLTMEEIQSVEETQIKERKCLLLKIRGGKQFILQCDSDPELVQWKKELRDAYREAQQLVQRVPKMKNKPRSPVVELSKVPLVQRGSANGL
Assay [10] has as its target Beta-2 adrenergic receptor (Homo sapiens) (UniProt P07550). In words: agonist-induced loss of surface beta2AR – cell-based, FAP fluorogen, flow cytometry, validation set, pilot screen (AID 504459;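 active = percent response above 42, roughly 3 SD of non-fluorescent test compounds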;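 note: agonist-driven loss of surface beta2AR via internalization measured by FAP dye flow cytometry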). The following applies: Am2.2-beta2AR cells, at 10 µM, stronger effect = higher value.
Assay [11] deals with AP-2 complex subunit beta (Homo sapiens) (UniProt P63010). Briefly: beta-arrestin/AP2 interaction blockers – biochemical, validation set, GST-AP2 beads, flow cytometry, pilot screen (AID 504541;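 active = inhibition above 54%, about 3 SD of non-fluorescent compounds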;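 note: AP2 carries R879A mutation and is captured from E. coli lysate; bead-bound FITC arrestin peptide fluorescence measuring arrestin peptide binding to AP2; 0% = DMSO wells and 100% = excess unlabeled arrestin peptide control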). The following applies: FITC arrestin peptide, at 10 µM, stronger effect = higher value.
Sequence of AP-2 complex subunit beta (Homo sapiens) (P63010 whole entry, looked up, one chain of several): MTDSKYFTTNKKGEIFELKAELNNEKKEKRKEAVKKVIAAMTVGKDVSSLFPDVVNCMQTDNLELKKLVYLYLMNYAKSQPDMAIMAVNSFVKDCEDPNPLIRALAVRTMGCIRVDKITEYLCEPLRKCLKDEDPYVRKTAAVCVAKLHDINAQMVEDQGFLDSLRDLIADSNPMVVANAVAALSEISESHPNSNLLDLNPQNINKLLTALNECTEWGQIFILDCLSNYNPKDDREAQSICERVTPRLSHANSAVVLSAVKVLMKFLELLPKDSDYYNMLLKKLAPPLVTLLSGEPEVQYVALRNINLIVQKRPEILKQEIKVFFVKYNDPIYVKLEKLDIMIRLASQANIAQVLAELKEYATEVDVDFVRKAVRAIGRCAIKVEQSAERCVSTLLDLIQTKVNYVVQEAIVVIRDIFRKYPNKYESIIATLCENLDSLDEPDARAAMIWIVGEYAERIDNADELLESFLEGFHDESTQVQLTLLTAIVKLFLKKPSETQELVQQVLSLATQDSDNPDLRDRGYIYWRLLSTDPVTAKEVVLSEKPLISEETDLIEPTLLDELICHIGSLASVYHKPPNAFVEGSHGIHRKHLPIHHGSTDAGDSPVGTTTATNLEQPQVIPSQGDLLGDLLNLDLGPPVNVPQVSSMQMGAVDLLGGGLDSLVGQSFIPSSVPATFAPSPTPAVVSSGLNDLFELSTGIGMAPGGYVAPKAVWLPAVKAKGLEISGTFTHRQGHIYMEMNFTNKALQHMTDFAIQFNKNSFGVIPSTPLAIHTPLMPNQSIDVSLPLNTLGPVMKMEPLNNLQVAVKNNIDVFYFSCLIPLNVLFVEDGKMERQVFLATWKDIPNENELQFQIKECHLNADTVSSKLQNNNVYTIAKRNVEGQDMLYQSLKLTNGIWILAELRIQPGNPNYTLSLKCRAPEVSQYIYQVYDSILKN
Assay [12] is described as follows: cytosolic pH regulators acting via V-ATPase – S. cerevisiae, pHLuorin, HTS validation (AID 504600; in the data active = response above about 15%;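 note: plate controls were DMSO for no effect and reference compound for full effect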). The following applies: V-ATPase proton transport, at 10 µM, stronger effect = higher value.
The test system of assay [13] is anti-desmoglein-3 scFv antibody binding to human DSG3. In words: blockers of pathogenic pemphigus antibody–desmoglein-3 binding – biochemical, validation compound set, bead-based, flow cytometry, pilot screen (AID 588368;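 active = binding below the plate cutoff, the plate median minus 3 SD, with a reading above zero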;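 note: signal is the median channel fluorescence of bead-bound GFP antibody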). The following applies: Protein G beads, DSG3-Fc, scFv-GFP binding, at 10 µM, stronger effect = lower value.
The test system of assay [14] is Botulinum neurotoxin type F light chain protease (Clostridium botulinum). In words: Clostridium botulinum type F light chain protease inhibitors, microsphere substrate cleavage, validation (AID 588459). To be noted: multiplex microsphere protease substrate cleavage assay, flow cytometry; at 10 µM; stronger effect = higher value.
The target of assay [15] is Botulinum neurotoxin type A (Clostridium botulinum) (UniProt P0DPI0). Briefly: BoNT/A light chain protease inhibitors, biochemical, multiplex microsphere flow cytometry, validation set (AID 588460). To be noted: at 10 µM, stronger effect = higher value.
Sequence of Botulinum neurotoxin type A (Clostridium botulinum) (P0DPI0 whole entry, looked up): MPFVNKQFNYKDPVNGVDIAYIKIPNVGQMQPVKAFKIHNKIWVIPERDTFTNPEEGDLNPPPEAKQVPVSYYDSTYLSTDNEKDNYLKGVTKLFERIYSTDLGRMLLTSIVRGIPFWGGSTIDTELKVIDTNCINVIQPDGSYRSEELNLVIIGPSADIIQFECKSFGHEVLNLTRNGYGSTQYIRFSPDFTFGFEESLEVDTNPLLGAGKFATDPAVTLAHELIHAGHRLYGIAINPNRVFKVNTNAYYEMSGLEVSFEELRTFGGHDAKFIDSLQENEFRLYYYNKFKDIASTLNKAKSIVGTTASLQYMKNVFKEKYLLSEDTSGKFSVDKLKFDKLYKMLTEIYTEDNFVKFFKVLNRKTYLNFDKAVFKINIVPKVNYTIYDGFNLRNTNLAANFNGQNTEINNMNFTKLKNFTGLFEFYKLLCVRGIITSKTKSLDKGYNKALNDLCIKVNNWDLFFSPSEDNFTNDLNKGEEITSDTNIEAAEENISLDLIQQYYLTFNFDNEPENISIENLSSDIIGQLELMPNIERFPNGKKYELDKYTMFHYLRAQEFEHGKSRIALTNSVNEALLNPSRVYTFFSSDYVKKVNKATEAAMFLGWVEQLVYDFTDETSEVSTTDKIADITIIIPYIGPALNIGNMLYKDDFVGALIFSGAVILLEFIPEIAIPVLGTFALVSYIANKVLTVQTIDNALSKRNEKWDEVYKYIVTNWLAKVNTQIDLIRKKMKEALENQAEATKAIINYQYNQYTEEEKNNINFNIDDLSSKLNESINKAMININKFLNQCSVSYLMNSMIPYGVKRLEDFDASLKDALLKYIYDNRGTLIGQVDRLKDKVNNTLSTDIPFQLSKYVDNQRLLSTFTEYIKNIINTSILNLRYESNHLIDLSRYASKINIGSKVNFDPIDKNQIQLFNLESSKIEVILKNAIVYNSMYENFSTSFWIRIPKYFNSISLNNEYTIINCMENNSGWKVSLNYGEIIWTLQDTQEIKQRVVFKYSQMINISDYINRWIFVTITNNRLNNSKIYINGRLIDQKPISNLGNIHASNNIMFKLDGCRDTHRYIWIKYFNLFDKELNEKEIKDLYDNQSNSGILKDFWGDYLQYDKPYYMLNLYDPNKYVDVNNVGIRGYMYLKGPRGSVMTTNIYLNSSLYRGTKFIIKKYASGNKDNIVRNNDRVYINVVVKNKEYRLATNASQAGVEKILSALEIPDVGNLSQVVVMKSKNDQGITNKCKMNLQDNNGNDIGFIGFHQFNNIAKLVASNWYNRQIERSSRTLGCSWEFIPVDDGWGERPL
Assay [16] deals with Lethal factor (Bacillus anthracis) (UniProt P15917). In words: Bacillus anthracis lethal factor inhibition, microsphere flow cytometry protease assay, validation at 10 µM (AID 588461). To be noted: multiplex microsphere protease cleavage assay, stronger effect = higher value.
Sequence of Lethal factor (Bacillus anthracis) (P15917 whole entry, looked up): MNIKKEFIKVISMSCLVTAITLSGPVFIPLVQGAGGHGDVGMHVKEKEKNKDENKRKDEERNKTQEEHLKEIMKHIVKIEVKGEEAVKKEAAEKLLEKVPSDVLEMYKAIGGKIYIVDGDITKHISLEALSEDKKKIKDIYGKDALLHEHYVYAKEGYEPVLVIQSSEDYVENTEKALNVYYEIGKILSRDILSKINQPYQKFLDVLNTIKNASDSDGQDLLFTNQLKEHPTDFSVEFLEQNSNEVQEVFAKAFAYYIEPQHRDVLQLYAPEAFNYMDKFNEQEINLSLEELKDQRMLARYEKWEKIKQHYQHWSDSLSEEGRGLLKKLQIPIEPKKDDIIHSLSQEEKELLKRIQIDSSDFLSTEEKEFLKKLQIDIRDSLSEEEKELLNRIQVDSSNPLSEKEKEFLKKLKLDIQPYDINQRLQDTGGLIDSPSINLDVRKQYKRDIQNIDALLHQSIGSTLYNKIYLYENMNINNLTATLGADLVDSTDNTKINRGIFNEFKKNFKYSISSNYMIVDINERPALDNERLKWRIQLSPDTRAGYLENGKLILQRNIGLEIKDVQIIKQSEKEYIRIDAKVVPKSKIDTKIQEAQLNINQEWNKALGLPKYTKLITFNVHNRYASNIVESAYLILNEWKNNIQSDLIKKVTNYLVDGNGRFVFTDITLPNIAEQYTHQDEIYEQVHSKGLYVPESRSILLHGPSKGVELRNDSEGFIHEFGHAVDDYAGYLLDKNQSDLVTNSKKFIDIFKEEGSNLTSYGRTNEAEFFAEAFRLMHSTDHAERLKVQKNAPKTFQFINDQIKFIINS
Assay [17] can be described thus: Nile Red efflux blockade in pump-expressing yeast – validation compound set, multiplex, phenotypic, pilot screen (AID 588506;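 active = efflux inhibition above 0.42, the validation set average plus 4 SD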;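 note: Nile Red retained in cells so higher fluorescence means more efflux inhibition; 0 = negative control wells and 1 = enniatin B 25 µM full block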). The following applies: S. cerevisiae pump-expressing triplex, Nile Red efflux flow cytometry; at 10 µM; stronger effect = higher value.
Assay [18] deals with ATP-binding cassette sub-family B member 6 (Homo sapiens) (UniProt Q9NP58). Briefly: blockers of ABCB6-driven porphyrin uptake – K562-ABCB6 cells, flow cytometry, validation set, pilot screen (AID 588550;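 active = inhibition above the screen-wide mean plus 3 SD, about 51%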;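 note: 0% = DMSO wells and 100% = benzethonium chloride 70 µM positive control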). To be noted: K562-ABCB6 porphyrin accumulation, 1 h, at 10 µM, stronger effect = higher value.
Sequence of ATP-binding cassette sub-family B member 6 (Homo sapiens) (Q9NP58 whole entry, looked up): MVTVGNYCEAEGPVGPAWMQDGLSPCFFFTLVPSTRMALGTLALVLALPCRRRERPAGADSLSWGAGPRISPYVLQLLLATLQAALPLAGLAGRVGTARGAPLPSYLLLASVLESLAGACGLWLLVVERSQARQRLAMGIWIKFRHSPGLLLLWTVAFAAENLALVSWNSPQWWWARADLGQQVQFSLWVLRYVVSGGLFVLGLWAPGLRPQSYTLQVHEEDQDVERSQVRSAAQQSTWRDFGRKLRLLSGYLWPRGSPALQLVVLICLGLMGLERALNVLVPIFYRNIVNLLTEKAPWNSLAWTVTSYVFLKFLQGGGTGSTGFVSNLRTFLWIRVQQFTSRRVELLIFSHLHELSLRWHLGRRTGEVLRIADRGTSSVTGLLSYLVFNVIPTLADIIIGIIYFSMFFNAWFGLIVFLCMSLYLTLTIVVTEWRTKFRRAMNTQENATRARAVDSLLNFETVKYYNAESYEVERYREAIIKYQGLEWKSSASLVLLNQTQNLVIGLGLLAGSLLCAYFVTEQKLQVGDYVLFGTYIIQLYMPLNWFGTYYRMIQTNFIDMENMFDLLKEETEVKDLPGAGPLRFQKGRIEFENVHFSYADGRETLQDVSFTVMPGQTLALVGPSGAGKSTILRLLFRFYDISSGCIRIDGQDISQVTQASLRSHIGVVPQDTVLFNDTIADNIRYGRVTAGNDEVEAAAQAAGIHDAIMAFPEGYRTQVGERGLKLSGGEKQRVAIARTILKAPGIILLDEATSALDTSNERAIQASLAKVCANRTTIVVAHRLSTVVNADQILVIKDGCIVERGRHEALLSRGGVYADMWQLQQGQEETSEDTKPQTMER
The nature of assay [19]: AML differentiation inducers, ER-HoxA9 marrow cells – cell-based, GFP/MAC1 double positive, flow cytometry, validation set, primary screen (AID 588685;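 active = differentiation response of at least 50%, scaled between solvent and reference control, from cells with both markers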;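 note: compound exposure lasts four days before antibody staining and flow analysis; 0% = DMSO wells and 100% = 5 µM fulvestrant positive control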). To be noted: stronger effect = higher value.

Molecules are shown by their SMILES. Records with an inconclusive call do not appear. The source made the active and inactive calls. Unless noted, the rule behind the calls is not given here.

Sequence of Beta-2 adrenergic receptor (Homo sapiens) (P07550 whole entry, looked up): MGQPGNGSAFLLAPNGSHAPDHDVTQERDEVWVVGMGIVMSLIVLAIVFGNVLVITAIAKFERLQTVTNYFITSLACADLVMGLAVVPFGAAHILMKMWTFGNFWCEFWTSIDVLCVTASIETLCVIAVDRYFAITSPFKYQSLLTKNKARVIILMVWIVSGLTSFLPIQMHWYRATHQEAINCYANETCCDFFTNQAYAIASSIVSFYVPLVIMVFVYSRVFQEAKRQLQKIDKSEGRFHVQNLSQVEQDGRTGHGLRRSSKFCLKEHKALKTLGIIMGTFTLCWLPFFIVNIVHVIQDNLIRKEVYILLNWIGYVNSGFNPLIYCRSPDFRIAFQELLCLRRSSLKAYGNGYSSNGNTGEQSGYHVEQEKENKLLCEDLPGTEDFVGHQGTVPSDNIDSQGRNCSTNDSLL

As usually defined, the inhibition is the relative decrease from the control value, in per cent. As for `COP(=S)(OC)SCN1C(=O)c2ccccc2C1=O`, the percent of DMSO control GFP in assay [1] was 90.6% (inactive). Also, the GFP response vs DMSO was 92.7% (inactive) in assay [2] and 144% (inactive) in assay [4]. In addition, the percent response of DMSO control in [3] is 97% (inactive). In assay [5], the GFP response, % of DMSO is 107% (inactive). For the same compound, the double positive events in assay [6] is 63.5%. For the same compound, in [6], the vesicle binding response is 194% (inactive). For the same compound, the inhibition in assay [7] is 0.59% (inactive); in assay [11], -11.6% (inactive); in [14], -1.7% (inactive); in assay [15] it was -0.5% (inactive); in assay [16], -2.9% (inactive); in [18] it was -1% (inactive). The superoxide response (% of plate) in [8] was 97.7% (inactive). The aptamer binding inhibition in assay [9] was -4% (inactive). The figures for the response in [10] and in assay [12] were -10.4% (inactive) and 6.49% (inactive), respectively. The binding (% of control) in [13] is 96.4% (inactive). Also, in assay [17], the efflux inhibition (fraction of control) was -0.09 (inactive). In addition, in [19], the differentiation response is 3.88% (inactive).
For the compound `[N-]=[N+]=CC(=O)OC[C@H](N)C(=O)O`, in [1], the percent of DMSO control GFP was 102% (inactive). For the same compound, the GFP response vs DMSO in assay [2] is 102% (inactive); in [4] it was 109% (inactive). In addition, the percent response of DMSO control in assay [3] is 100% (inactive). For the same compound, the GFP response, % of DMSO in assay [5] was 110% (inactive). Further, the double positive events in [6] came out at 64.4%. For the same compound, in assay [6], the vesicle binding response was 133% (inactive). The inhibition is 12.5% (inactive) in [7]; 4.06% (inactive) in assay [11]; 2.7% (inactive) in [14]; 1.2% (inactive) in assay [15]; 2.3% (inactive) in assay [16]; 5% (inactive) in assay [18]. Also, in [8], the superoxide response (% of plate) is 97.4% (inactive). In addition, the aptamer binding inhibition in assay [9] was 5% (inactive). In addition, the response in [10] is -13% (inactive); in assay [12], 2.12% (inactive). In addition, in assay [13], the binding (% of control) was 92.8% (inactive). The efflux inhibition (fraction of control) in assay [17] is -0.13 (inactive). For the same compound, the differentiation response in assay [19] was 0.92% (inactive).
With `Cc1ccc(-n2c(C)cc(/C=C3/C(=O)NC(=O)N(C)C3=O)c2C)cc1`, in [1], the percent of DMSO control GFP is 103% (inactive). The GFP response vs DMSO in assay [2] and in [4] was 103% (inactive) in each case. Besides, in assay [3], the percent response of DMSO control is 107% (inactive). The GFP response, % of DMSO in assay [5] is 106% (inactive). The double positive events in assay [6] was found to be 64.1%. Moreover, the vesicle binding response in assay [6] is 164% (inactive). Further, the inhibition was 0.25% (inactive) in [7]; -0.22% (inactive) in assay [11]; -1.4% (inactive) in [14]; 0.3% (inactive) in [15]; -5% (inactive) in assay [16]; -2% (inactive) in assay [18]. For the same compound, the superoxide response (% of plate) in assay [8] was 94.5% (inactive). Besides, in assay [9], the aptamer binding inhibition is -5% (inactive). For the same compound, the results for the response in assay [10] and in [12] were 3.21% (inactive) and 5.34% (inactive), respectively. Further, the binding (% of control) in [13] is 108% (inactive). In assay [17], the efflux inhibition (fraction of control) was -0.22 (inactive). For the same compound, the differentiation response in assay [19] was -14.8% (inactive).
Consider `CN1C2CCC1CC(OC(=O)c1ccc(Cl)cc1)C2` (stereo not given), for which the percent of DMSO control GFP in assay [1] is 99.9% (inactive). Moreover, the GFP response vs DMSO in assay [2] was 98.5% (inactive); in assay [4] it was 119% (inactive). In [3], the percent response of DMSO control was 98.6% (inactive). Further, in [5], the GFP response, % of DMSO is 108% (inactive). The compound also came in with a double positive events in assay [6] of 62.2%. Besides, in assay [6], the vesicle binding response is 228% (inactive). Also, the inhibition in [7] is 11.9% (inactive); in [11], -3.16% (inactive); in [14], 0% (inactive); in assay [15] it was -1.9% (inactive); in [16], -2.9% (inactive); in [18] it was 4% (inactive). Also, in [8], the superoxide response (% of plate) was 99.6% (inactive). For the same compound, the aptamer binding inhibition in [9] was -1% (inactive). In addition, the response in assay [10] was -2.49% (inactive); in [12], 2.46% (inactive). Also, the binding (% of control) in [13] is 99.5% (inactive). In addition, the efflux inhibition (fraction of control) in [17] was -0.03 (inactive). Moreover, in [19], the differentiation response is -13.6% (inactive).
